Only some compounds are listed: those with a hit (about 11% of all), similar ones and a draw of the others.
ALDH1A1 block: blocks purified human ALDH1A1 activity | 220,000 compounds, 7.3% hits | Purified ALDH1A1, NADH fluorescence, propionaldehyde substrate | Potency, µM (doses to about 75.3 µM), usual class: inhibitors | P00352 | AID 1030
PNC inhibitor: blocks assembly of the perinucleolar compartment; PC3M PTB-GFP, PNC prevalence imaging, 16 h; active compounds read low; activity change (PNC), negative = inhibition, % at 10 µM; 140,000 compounds, 3.1% hits; AID 2417;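 active = readout at or below -70, meaning at least 70% loss of cells showing the perinucleolar compartment, a nuclear body marking cancer cells; inconclusive = readout between -30 and a set limit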
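Compounds are pinned in duplicate onto adhered PC3M cells stably expressing GFP-tagged PTB and incubated 16 h at 37 C. Cells are then fixed, nuclei stained with Hoechst, and PNC-positive cells counted.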
IMPase cell inh: IMPase inhibition in cells. 120,000 tested, under 10 active. P97697. AID 901. CHO-M1 cells, IP1 accumulation, HTRF TR-FRET ratio. inhibition (IP1 accumulation), % at 46.1 µM; active = well fitted curve in the direction sought with a large enough effect in the signal ratio, not every such curve was filed as active; inconclusive = small, poorly fitted or top-dose-only effect, or a change in a side signal; inactive = no such curve, though single readings can be large or run the other way; the % refers to the signal ratio;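 also: cells stimulated with carbachol in lithium chloride buffer; higher means more IMPase inhibition seen as more IP1 and lower FRET ratio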
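The IP-One HTRF competitive assay in carbachol-stimulated CHO-M1 cells quantifies cellular IP1. Compounds spanned up to 46 uM final, and activity is expressed as AC50 from concentration-response fits of the ratio and donor data.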
NPSR antagonist: antagonists of human neuropeptide S receptor cAMP signaling; Q6W5P4; CHO-NPSR cells, cAMP TR-FRET, antagonist mode; Potency, µM (doses to about 38.3 µM), most hits filed as inhibitors; 220,000 compounds, 1% hits; active = well fitted curve in the direction sought with a large enough effect; inconclusive = small, poorly fitted or top-dose-only effect, or another doubt; inactive = no such curve, though single readings can be large; an effect the other way counts as inactive or inconclusive; also: nearly all actives have a fitted effect of over 50% in size
Target sequence (Q6W5P4 whole entry, looked up): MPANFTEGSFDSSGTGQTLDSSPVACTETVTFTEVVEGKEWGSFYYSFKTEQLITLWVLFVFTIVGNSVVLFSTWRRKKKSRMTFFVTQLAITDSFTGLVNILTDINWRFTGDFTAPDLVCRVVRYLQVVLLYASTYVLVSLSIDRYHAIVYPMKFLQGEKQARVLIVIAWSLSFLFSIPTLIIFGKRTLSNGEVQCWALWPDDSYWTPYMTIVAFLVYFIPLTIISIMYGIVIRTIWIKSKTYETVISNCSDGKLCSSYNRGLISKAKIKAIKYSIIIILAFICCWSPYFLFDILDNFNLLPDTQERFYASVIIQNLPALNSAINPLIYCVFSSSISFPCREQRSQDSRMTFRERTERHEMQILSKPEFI
IMPase Li cell: cell-permeable IMPase inhibitors with lithium potentiation; CHO-M1 cells, IP1 TR-FRET (IP-One), carbachol + lithium; Potency, µM (highest dose often 59.4 µM), usual class: inhibitors; AID 1457; 210,000 compounds, 0.35% hits; active = well fitted curve in the direction sought with a large enough effect; inconclusive = small, poorly fitted or top-dose-only effect, or another doubt; inactive = no such curve, though single readings can be large; an effect the other way counts as inactive or inconclusive;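 also: IP1 builds up when IMPase is blocked and the TR-FRET signal falls; nearly all actives have a fitted effect of over 50% in size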
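Steps: plate 2000 CHO-M1 cells per well and culture 16–30 h; add compound and lithium; incubate 30 min, 37C; add d2-IP1 tracer and Eu cryptate anti-IP1 antibody in lysis buffer; read after 10 min at room temperature.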
HPGD inh: blocks human HPGD enzyme activity; Potency, µM, actives largely listed as inhibitors; 150,000 compounds, 4.3% hits; purified HPGD, NADH fluorescence kinetic, PGE2 substrate; AID 894; P15428
Target sequence (P15428 whole entry, looked up): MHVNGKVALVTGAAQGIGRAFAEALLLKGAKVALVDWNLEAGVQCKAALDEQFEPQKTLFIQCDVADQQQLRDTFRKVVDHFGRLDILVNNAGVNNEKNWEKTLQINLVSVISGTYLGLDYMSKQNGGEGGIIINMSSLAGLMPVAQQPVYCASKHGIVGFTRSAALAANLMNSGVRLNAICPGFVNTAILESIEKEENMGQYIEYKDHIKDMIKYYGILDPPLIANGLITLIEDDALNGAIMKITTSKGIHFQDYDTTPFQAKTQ
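20 nM HPGD preincubated 15 min at room temperature with compound in 50 mM Tris-HCl pH 8, 0.01% Tween 20. Started with 1 mM NAD+ and 30 uM prostaglandin E2; NADH fluorescence (360/450 nm) read 5 times over 30-s intervals, last minus first.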
Of the large screens only hits and unclear results are named; the others gave an inactive call. Unless noted, calls follow the shape of the dose curve; as a rule, active = well fitted inhibition curve with a large enough effect (not every such curve was filed as active); inconclusive = small, poorly fitted or top-dose-only effect, or another doubt; inactive = no such curve, though single readings can be large or run the other way.

CCOC(=O)NNc1ccc2nonc2c1[N+](=O)[O-]	ALDH1A1 block 18µM (no result: PNC inhibitor, IMPase cell inh, IMPase Li cell, HPGD inh)
CCOc1ccc(C(=O)N2CCc3cc(OC)c(OC)cc3C2)cc1OCC	none
O=C(O)CCCC(=O)Nc1nncs1	none (no result: PNC inhibitor, IMPase cell inh, HPGD inh)
FC(F)(F)c1cnc(NNC(=S)Nc2ccc(Cl)cc2)c(Cl)c1	ALDH1A1 block 5.01µM, PNC inhibitor inconclusive (no result: IMPase cell inh)
COCC(=O)Nc1ccc(N(C)C)cc1	PNC inhibitor -80.9, HPGD inh inconclusive
CCCCC(CC)COCC1CO1 (configuration not stated)	ALDH1A1 block 12.6µM (no result: PNC inhibitor, IMPase cell inh, NPSR antagonist)
C/C=C/COC(=O)c1[nH]c2c(c1C)C(=O)CC(c1ccco1)C2 (configuration not stated)	ALDH1A1 block inconclusive, PNC inhibitor -102
Cn1c(=O)c2c(nc(CN3CCC(C(N)=O)CC3)n2CCc2ccccc2)n(C)c1=O	ALDH1A1 block 4.5µM
COc1ccc(NC(=O)CC2C(=O)N(c3cccc(OC)c3)C(=O)N2Cc2ccco2)cc1 (configuration not stated)	ALDH1A1 block 16µM (no result: PNC inhibitor, IMPase cell inh, HPGD inh)
Cc1ccc(/C=C/C(=O)NCCc2c[nH]c3ccccc23)o1	ALDH1A1 block 14.1µM (no result: PNC inhibitor, IMPase cell inh, HPGD inh)
CCOC(=O)C1CCCN(CCC(=O)Nc2ccc3c(c2)CCC3)C1 (configuration not stated)	ALDH1A1 block inconclusive
COc1ccc(C(=O)N2CCN(Cc3cn[nH]c3-c3ccc(OC)cc3F)CC2)cc1	ALDH1A1 block 1µM (no result: PNC inhibitor, IMPase cell inh, HPGD inh)
COc1cc(-c2nnc(SCC(=O)c3ccc(C)cc3)o2)cc(OC)c1OC	ALDH1A1 block 28µM, PNC inhibitor inconclusive
CCN(CC)C(=O)c1ccc2nc(-c3ccccc3)c(-c3ccccc3)nc2c1	ALDH1A1 block inconclusive, PNC inhibitor inconclusive, HPGD inh inconclusive
O=C(C1CCC(CNS(=O)(=O)c2cccc3nsnc23)CC1)N1CC=C(c2ccccc2)CC1 (configuration not stated)	ALDH1A1 block 18µM, HPGD inh 16µM
O=C(CN1C(=O)NC2(CCCC2)C1=O)N1CCN(S(=O)(=O)c2ccc(Cl)cc2)CC1	none (no result: PNC inhibitor, IMPase cell inh, HPGD inh)
CC(=O)c1c(C)[nH]c(C(=O)OCC(=O)Nc2cccc(S(=O)(=O)N3CCCC3)c2)c1C	none
Cc1ccc(NC(=O)CCCCCNS(=O)(=O)c2ccc(C)cc2)cc1	ALDH1A1 block inconclusive (no result: IMPase cell inh)
Cn1c(Cl)c(C(=O)Nc2ccccc2)c2ccccc21	ALDH1A1 block inconclusive
CCN(CC)CCN(C(=O)c1ccc(S(=O)(=O)N2CCCCC2)cc1)c1nc2cc3c(cc2s1)OCO3	NPSR antagonist 10µM (no result: PNC inhibitor, IMPase cell inh, HPGD inh)
Cn1c(=O)n(C)c2cc([N+](=O)[O-])c(N3CCN(C(=O)c4ccccc4Cl)CC3)cc21	ALDH1A1 block inconclusive
O=C(NC(Nc1nc2ccc([N+](=O)[O-])cc2s1)(C(F)(F)F)C(F)(F)F)c1ccccc1Cl	ALDH1A1 block inconclusive, PNC inhibitor -119, NPSR antagonist 7.9µM
OCC#Cc1ncc(C(F)(F)F)cc1Cl	ALDH1A1 block inconclusive (no result: PNC inhibitor, IMPase cell inh, HPGD inh)
CCN(CC)C(=O)c1cccc(C)c1	HPGD inh 25µM (no result: PNC inhibitor, IMPase cell inh, NPSR antagonist)
C[N+](C)(CC#Cc1ccccc1)CC(=O)c1ccc(Cl)cc1	PNC inhibitor -90 (no result: IMPase cell inh)
Cc1ccc(N=CC2=C(O)CC(c3cccc(Cl)c3)CC2=O)cc1 (configuration not stated)	PNC inhibitor inconclusive (no result: IMPase cell inh)
COc1cccc(NC(=O)CCS(=O)(=O)c2cccs2)c1	PNC inhibitor inconclusive
COCCCNC(=O)C1CCN(S(=O)(=O)c2c(C)noc2/C=C\c2ccc(OC)cc2)CC1	ALDH1A1 block inconclusive, PNC inhibitor -109
O=S(=O)(NCc1ccccc1)c1cccc2nonc12	ALDH1A1 block inconclusive
C=CCc1ccc(OCC(O)COc2ccc(CC=C)cc2OC)c(OC)c1	ALDH1A1 block 10µM
CCOC(=O)C(C(C)=O)=C1SC2CS(=O)(=O)CC2S1 (configuration not stated)	PNC inhibitor -127
COc1ccc(-c2n[nH]c(=S)n2N)c(OC)c1	ALDH1A1 block 25.1µM (no result: PNC inhibitor, IMPase cell inh, HPGD inh)
CCSc1nnc(NC(=O)c2cc3c(s2)CCCC3)s1	ALDH1A1 block inconclusive, PNC inhibitor inconclusive, IMPase Li cell 5.6µM, HPGD inh inconclusive
COc1ccc(CN(C(=O)c2ccc(-c3ccccc3)[nH]2)C(C(=O)NCC2CCCO2)c2ccc(C)o2)cc1 (configuration not stated)	ALDH1A1 block 10µM, NPSR antagonist inconclusive, HPGD inh inconclusive
CN1/C(=C/C(=O)c2nc(S(C)(=O)=O)ncc2Cl)C(C)(C)c2ccccc21	ALDH1A1 block inconclusive, NPSR antagonist 5µM, HPGD inh inconclusive
c1ccc(OCc2nn3c(-c4ccncc4)nnc3s2)cc1	IMPase cell inh inconclusive
COc1ccc(-n2c(SCC(=O)Nc3ccccc3)nnc2-c2ccc(NS(=O)(=O)c3ccc(C)cc3)cc2)cc1	none
Cc1cc2cc(CCNC(=O)c3ccc(S(=O)(=O)N4CCOCC4)cc3)c(=O)[nH]c2cc1C	ALDH1A1 block inconclusive, PNC inhibitor inconclusive
CCOC(=O)c1c(N)n(-c2cc(C)cc(C)c2)c2nc3ccccc3nc12	none (no result: ALDH1A1 block, PNC inhibitor, NPSR antagonist, IMPase Li cell, HPGD inh)
Cn1c(=S)[nH]c2scc(-c3cccs3)c2c1=O	ALDH1A1 block 22µM, IMPase Li cell inconclusive (no result: PNC inhibitor, IMPase cell inh, HPGD inh)
O=C(c1ccccc1NS(=O)(=O)c1ccc(F)cc1)N1CCCC1	none
O=C(Nc1ccccc1Br)C1CC(=O)N(c2ccc3c4c(cccc24)CC3)C1 (configuration not stated)	ALDH1A1 block 20µM (no result: IMPase cell inh)
O=C(CCCCCCCC(=O)c1ccccc1)c1ccccc1	none (no result: PNC inhibitor, IMPase cell inh, HPGD inh)
CCOC(=O)/C(C#N)=C1/CCCCCN1C	none
O=C(/C=C/c1ccco1)N1CCC(Cc2ccccc2)CC1	ALDH1A1 block 20µM (no result: PNC inhibitor, IMPase cell inh, HPGD inh)
CCc1ccc(N2C(=O)CN(Cc3cc(OC)c(OC)c(OC)c3)C2=S)cc1	PNC inhibitor -81 (no result: IMPase cell inh)
Cc1ccc(-c2cc3cccc[n+]3cc2-c2ccc(C)cc2)cc1	ALDH1A1 block inconclusive, HPGD inh inconclusive (no result: IMPase cell inh)
O=C(OC1CCS(=O)(=O)c2sccc21)c1ccccc1 (configuration not stated)	ALDH1A1 block 22µM, PNC inhibitor inconclusive
C/C(=N/NS(=O)(=O)c1ccc(C)cc1)c1c(O)c2ccccc2oc1=O	none (no result: ALDH1A1 block, PNC inhibitor, IMPase cell inh, IMPase Li cell, HPGD inh)
O=C(NC(=S)N1CCN(c2ccc([N+](=O)[O-])cc2)CC1)c1ccccc1Cl	ALDH1A1 block inconclusive (no result: PNC inhibitor, IMPase cell inh, HPGD inh)
Cc1cc(O)c(C(=O)c2ccccc2C(=O)O)cc1C	ALDH1A1 block 18µM
Cc1cc(C)cc(NC(=O)Cn2cc3c(n2)CCCCC3)c1	HPGD inh 20µM
CCOc1cc(/C=N/N=C2/NC(=O)C(CC(=O)O)S2)ccc1OCc1ccc(Cl)cc1 (configuration not stated)	ALDH1A1 block inconclusive (no result: PNC inhibitor, IMPase cell inh, HPGD inh)
CSCCC(NS(=O)(=O)c1cccs1)C(=O)NCc1cccs1 (configuration not stated)	none
N#Cc1c(-c2cccs2)nc(SCC(=O)c2cccs2)[nH]c1=O	IMPase Li cell inconclusive, HPGD inh 16µM
O=C(NCc1nnc2c3ccccc3c(-c3ccccc3)nn12)c1ccc(Cl)cc1	PNC inhibitor -111 (no result: IMPase cell inh)
